Experimental data as given in paper PMC5540273 (PLoS ONE, 2017).

tested on: QSK; conditions: concentration: 1 μM, replicates: in singlicate; n = 1
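Also: KINOMEscan kinase panel screen.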

Row | SMILES | %Inh [%]
1 | COC(=O)Nc1nc2cc(Oc3ccc(NC(=O)Nc4cc(C(F)(F)F)ccc4F)cn3)ccc2[nH]1.Cl.Cl [GW681170] | 0
2 | Fc1ccc(-c2ncn(C3CCNCC3)c2-c2ccnc(Oc3ccc(-c4ccccc4)cc3)n2)cc1 [SB-245391] | 7
3 | Cc1ccc(C)c(NC(=O)NC2CCN(c3ccnc(Nc4ccc(F)cc4)n3)C2)c1 (stereo not shown) [GSK1379720] | 13
4 | CSc1cccc2c(-c3ccncn3)c(-c3ccc(F)cc3)nn12 [GW514786] | 14
5 | Oc1cc(Nc2ccnc3cc(I)ccc23)ccc1F [GW552771] | 69
6 | Cc1ccc(S(=O)(=O)Nc2ccc(Nc3nccc(Nc4cccc5[nH]ncc45)n3)cc2)cc1 [GSK581271] | 6
7 | COc1cccc(-c2ccc3c(NC(=O)C4CC4)n[nH]c3n2)c1 [SB-710903] | 0
8 | O=C(Nc1cccc(-c2nn3ccccc3c2-c2ccnc(Nc3cccc(C(F)(F)F)c3)n2)c1)c1c(F)cccc1F [GSK292658] | 2
9 | Cl.Cl.NCC(NCc1ccc(-c2ccnc3[nH]ccc23)s1)c1ccccc1 (stereo not shown) [GSK1321565] | 0
10 | CCn1c(-c2nonc2N)nc2c(C#CC(C)(C)O)nc(OC[C@H](N)c3ccccc3)cc21 [GSK943949] | 0
11 | COCCOCCOc1cc2ncc3c4ccc(C#N)cc4[nH]c3c2cc1OC | 67
12 | Clc1ccc(-c2nn3ncccc3c2-c2ccnc(Nc3ccc4c(c3)OCCO4)n2)cc1 [GW829116] | 0
13 | COc1cccc(NC(=O)NC2CCN(c3ccnc(Nc4cc(OC)c(OC)c(OC)c4)n3)C2)c1 (stereo not shown) [GSK1379763] | 0
14 | COc1cccc(C(=O)Nc2cccc(Oc3ccc4nc(NC(=O)C5CC5)cn4n3)c2)c1 | 0
15 | CN(C)Cc1ccc(-c2ccc3c(Nc4ccc(Oc5ccccn5)cc4)ccnc3c2)o1 [GW567148] | 0
16 | Nc1ncc(-c2cccnc2)c2scc(-c3ccc4c(c3)CCN4C(=O)Cc3ccccc3)c12 [GSK683281] | 18
17 | COc1ccc(Nc2nccc(NCCNC(=O)c3cc4ccccc4s3)n2)cc1 [GSK1379896] | 2
18 | O=C(Nc1n[nH]c2nc(-c3ccc(O)cc3)ccc12)C1CC1 [SB-710363] | 17
19 | O=C(Nc1cccc(-c2nn3ccccc3c2-c2ccnc(Nc3cccc(F)c3)n2)c1)c1c(F)ccc(F)c1Cl [GSK357952] | 5

Row | SMILES | %Inh [%]
20 | CN1CCN(Cc2cccc(-c3ccc4c(Nc5ccc(Oc6ccccc6)cc5)ccnc4c3)c2)CC1 [GW578342] | 9
21 | COc1cc(Nc2nccc(N3CCC(NC(=O)Nc4cccc(C(C)=O)c4)C3)n2)cc(OC)c1OC (stereo not shown) [GSK1379753] | 0
22 | c1ccc(Oc2ccc(Nc3ccnc4cc(-c5ccc(CNCCN6CCOCC6)o5)ccc34)cc2)nc1 [GW567145] | 17
23 | CC(C)c1nc(-c2cccc(NS(=O)(=O)c3c(F)cccc3F)c2F)c(-c2ccnc(Nc3ccc(N4CCOCC4)nc3)n2)s1 [GSK2008607] | 90.5
24 | C[C@@H](Oc1cc(-n2cnc3cc(-c4ccnc(NCCS(C)(=O)=O)c4)ccc32)sc1C(N)=O)c1ccccc1Cl [GSK907232] | 14
25 | Cn1cc(-c2[nH]c3cc(NC(=O)[C@H](N)C4CCCCC4)cc4c3c2C=NNC4=O)cn1 | 95.8
26 | CCS(=O)(=O)c1ccc(OC)c(Nc2nccc(-c3c(-c4cccc(NC(=O)c5c(F)cccc5F)c4)nn4ncccc34)n2)c1 [GSK326180] | 7
27 | Cl.NC(=O)c1cccc(Nc2nccc(Nc3ccc(Oc4c(Cl)cccc4Cl)c(Cl)c3)n2)c1 [GW659009] | 0
28 | Nc1ncc(-c2ccc3nccc(-c4ccncc4)c3c2)cc1S(=O)(=O)N1CCOCC1 [GSK1627798] | 0
29 | Cn1cc(-c2ccc3c(c2)CCN3C(=O)Cc2cccc(Cl)c2)c2c(N)ncnc21 [GSK2606590] | 23
30 | CC(C)(C)c1ccc2nccc(Nc3cccc(O)c3)c2c1 [GW856795] | 0
31 | CC(=O)Nc1nc2cnc(Nc3cc(NC(=O)c4cccc(C5(C#N)CC5)c4Cl)ccc3C)nc2s1 | 0
32 | COc1cc(Nc2nccc(N3CCC(NC(=O)c4cc5ccccc5s4)C3)n2)cc(OC)c1OC (stereo not shown) [GSK1379760] | 100
33 | Cc1occc1-c1ncc(OC[C@@H](N)Cc2c[nH]c3ccccc23)cc1-c1ccc2[nH]nc(C)c2c1.O=C(O)C(F)(F)F [GSK682037] | 11
34 | C[C@@H]1CC[C@@H](C(=O)Nc2ccccc2)CN1c1cc(-c2ccc3c(N)n[nH]c3c2)nc(N)n1 [GSK2286062] | 3
35 | CCn1c(-c2nonc2N)nc2c(C#CC(C)(C)O)ncc(OCCCCN)c21.O=C(O)C(F)(F)F.O=C(O)C(F)(F)F [GSK507274] | 5
36 | O=c1[nH]cc(-c2ccc(N3CCOCC3)cc2)c2sc(-c3cn[nH]c3)cc12 [GSK2276055] | 11
37 | COc1cccc(C2=C(Nc3ccc(Cl)c(C(=O)O)c3)C(=O)NC2=O)c1 [SB-390769] | 100
